Assay results reported in ChEMBL document CHEMBL1961873, “Compounds: GSK PKIS; Assays: Nanosyn kinase panel” (2012).

target: T1, Serine/threonine-protein kinase 4 (Homo sapiens) (UniProt Q13043); conditions: at 1 µM;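 also: mean inhibition of MST1, part of the GSK PKIS dataset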
T1 sequence (whole entry): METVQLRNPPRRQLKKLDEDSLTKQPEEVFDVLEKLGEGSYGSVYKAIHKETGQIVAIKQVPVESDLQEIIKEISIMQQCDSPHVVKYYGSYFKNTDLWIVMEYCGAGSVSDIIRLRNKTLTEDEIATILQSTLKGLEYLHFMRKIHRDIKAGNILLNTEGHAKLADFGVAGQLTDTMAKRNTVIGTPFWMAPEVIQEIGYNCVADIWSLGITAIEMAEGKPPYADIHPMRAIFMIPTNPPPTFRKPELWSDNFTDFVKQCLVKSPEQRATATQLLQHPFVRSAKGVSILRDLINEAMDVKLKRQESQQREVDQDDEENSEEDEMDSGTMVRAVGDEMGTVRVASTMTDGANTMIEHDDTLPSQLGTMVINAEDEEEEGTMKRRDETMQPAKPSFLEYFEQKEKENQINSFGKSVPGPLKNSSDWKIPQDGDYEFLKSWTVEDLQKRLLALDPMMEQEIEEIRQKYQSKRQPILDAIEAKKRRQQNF

Going from `Fc1ccc(-c2nn3ccccc3c2-c2ccncc2)cc1` to `Cc1ccc2c(-c3ccnc(Nc4ccccc4)n3)c(-c3ccc(F)cc3)nn2n1`, the inhibition rises from 0.15% to 5.86%.

First: c1ccc(-c2nc3n(c2-c2ccc4c(c2)OCO4)CCC3)nc1
Second: CCOc1ccc2c(-c3ccnc(Nc4cccc(C(F)(F)F)c4)n3)cnn2n1
The inhibition of the first is lower: 1.63% for the first, 3.98% for the second.

Going from `N#Cc1c(NC(=O)c2ccc(F)cc2)sc2c1CCCC2` to `CNC(=O)c1cc(-c2ccc(F)cc2)cc(-c2ccc(S(=O)(=O)N3CCCC3)cc2)c1N`, the inhibition falls from 2.59% to 1.31%.

Going from `COc1cc(N2CCN(C(C)C)CC2)ccc1Nc1nc(Nc2ccc(F)cc2C(N)=O)c2cc[nH]c2n1` to `COc1cc2c(cc1Nc1nc(Nc3ccsc3C(N)=O)c3cc[nH]c3n1)N(C(=O)CN(C)C)CCC2(C)C`, the inhibition rises from 25.2% to 47.7%.

Going from `O=S(=O)(CCNCc1ccc(-c2ccc3ncnc(Nc4ccc(OCc5cccc(F)c5)c(Cl)c4)c3c2)o1)c1ccccc1` to `CS(=O)(=O)CCNCc1ccc(-c2ccc3ncnc(Nc4ccc(OCc5ccccc5)c(C(F)(F)F)c4)c3c2)o1`, the inhibition falls from 7.44% to 3.71%.

Compared with `CCn1cc(-c2ccnc3[nH]ccc23)c(-c2cccc(NC(=O)Nc3ccc(OCc4ccccc4)cc3)c2)n1`, `c1ccc(COc2ccc(Nc3ncnc4ccc(-c5ccco5)cc34)cc2)cc1` is lower in inhibition: 1.63% for the first, 0.76% for the second.

Going from `COc1cc(Nc2nccc(Nc3ccc4c(C)n[nH]c4c3)n2)cc(OC)c1OC` to `COC(=O)Nc1nc2ccc(Oc3ccc(NC(=O)Nc4cccc(Cl)c4)cc3)cc2[nH]1`, the inhibition falls from 7.86% to 1.87%.

Going from `CCn1c(-c2nonc2N)nc2c(C#CC(C)(C)O)nc(OC[C@H](N)c3ccccc3)cc21` to `CCN(CC)S(=O)(=O)c1ccc(OC)c(Nc2ncc(-c3ccccc3)o2)c1`, the inhibition falls from 42.7% to 11%.

Going from `Nc1ncc(-c2cccc(S(N)(=O)=O)c2)c2scc(-c3ccc(F)c(Cl)c3)c12` to `NS(=O)(=O)c1ccc(N/N=C2\C(=O)Nc3ccc4ncccc4c32)cc1`, the inhibition rises from 6.44% to 89.5%.

target: T2, Serine/threonine-protein kinase 3 (Homo sapiens) (UniProt Q13188); conditions: at 0.1 µM;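 also: reported value is the mean percent inhibition of MST2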
T2 sequence (whole entry): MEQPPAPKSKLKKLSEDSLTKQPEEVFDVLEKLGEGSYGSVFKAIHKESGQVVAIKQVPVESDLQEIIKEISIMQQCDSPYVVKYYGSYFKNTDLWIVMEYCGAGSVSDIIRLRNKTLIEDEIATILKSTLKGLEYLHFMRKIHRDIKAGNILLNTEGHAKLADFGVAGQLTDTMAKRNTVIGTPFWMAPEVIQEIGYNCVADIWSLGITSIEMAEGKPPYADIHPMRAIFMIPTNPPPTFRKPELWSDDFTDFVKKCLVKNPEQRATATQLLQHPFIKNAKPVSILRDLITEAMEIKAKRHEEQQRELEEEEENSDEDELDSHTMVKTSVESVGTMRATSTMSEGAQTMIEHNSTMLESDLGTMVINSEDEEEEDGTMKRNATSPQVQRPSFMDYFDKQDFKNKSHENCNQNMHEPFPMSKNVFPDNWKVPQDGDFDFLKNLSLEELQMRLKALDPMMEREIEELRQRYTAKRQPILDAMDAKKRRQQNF

Compared with `CN1CCC(n2cnc(-c3ccc(F)cc3)c2-c2ccnc(N)n2)CC1`, `Cc1ccc2c(-c3ccnc(Nc4ccccc4)n3)c(-c3ccc(F)cc3)nn2n1` is higher in inhibition: 3.58% for the first, 8.21% for the second.

Compared with `NC(=O)c1sc(-n2cnc3ccc(C(F)(F)F)cc32)cc1OCc1ccccc1Br`, `CCOc1ccc2c(-c3ccnc(Nc4cccc(C(F)(F)F)c4)n3)cnn2n1` is higher in inhibition: 3.43% for the first, 5.61% for the second.

Going from `CN(C)CCOc1ccc(-c2nc(-c3ccncc3)c(-c3ccc4c(c3)CC/C4=N\O)[nH]2)cc1` to `Fc1ccc(-c2nn3ccccc3c2-c2ccncc2)cc1`, the inhibition falls from 4.63% to 0.09%.

Going from `CCCN(CCS(C)(=O)=O)Cc1ccc(-c2ccc3ncnc(Nc4ccc(OCc5cccc(F)c5)c(Cl)c4)c3c2)o1` to `O=S(=O)(CCNCc1ccc(-c2ccc3ncnc(Nc4ccc(OCc5cccc(F)c5)c(Cl)c4)c3c2)o1)c1ccccc1`, the inhibition rises from 0.87% to 8.36%.

First: CCc1nn2ncccc2c1-c1ccnc(NC2CC2)n1
Second: c1cc(-c2cnn3nc(N4CCOCC4)ccc23)nc(NC2CC2)n1
The inhibition of the first is lower: 1.75% for the first, 8.19% for the second.

Going from `CCNC(=O)O[C@H]1CN[C@H](C#Cc2cc3ncnc(Nc4ccc(OCc5cccc(F)c5)c(Cl)c4)c3s2)C1` to `CNC(=O)c1cccc(C#Cc2cncnc2Nc2ccc(OCc3cccc(F)c3)c(Cl)c2)c1`, the inhibition falls from 6.17% to 5.85%.

Going from `CCN1CCC(CC(=O)Nc2n[nH]c3nnc(-c4cccc(F)c4F)cc23)CC1` to `COc1cc(N2CCN(C(C)C)CC2)ccc1Nc1nc(Nc2ccc(F)cc2C(N)=O)c2cc[nH]c2n1`, the inhibition rises from 3.62% to 4.27%.

First: CS(=O)(=O)CCNCc1coc(-c2ccc3ncnc(Nc4ccc(OCc5ccccc5)cc4)c3c2)c1
Second: CS(=O)(=O)CCNCc1ccc(-c2ccc3ncnc(Nc4ccc(OCc5ccccc5)c(C(F)(F)F)c4)c3c2)o1
The inhibition of the first is higher: 4.25% for the first, 4.04% for the second.

First: COc1ccc(-c2cc3c(N)ncnc3o2)cc1
Second: c1ccc(COc2ccc(Nc3ncnc4ccc(-c5ccco5)cc34)cc2)cc1
The inhibition of the first is lower: -3.02% for the first, 0.84% for the second.

First: N#Cc1c(NC(=O)CN2CCOCC2)sc2c1CCCC2
Second: N#Cc1c(NC(=O)c2ccc(F)cc2)sc2c1CCCC2
The inhibition of the first is higher: 4.7% for the first, 0.16% for the second.

Going from `Clc1ccc(-c2nn3ncccc3c2-c2ccnc(Nc3ccccc3)n2)cc1` to `Cc1ccc(O)cc1Nc1ccnc2cc(-c3ccccn3)ccc12`, the inhibition rises from -0.25% to 8.56%.

Going from `COc1cc(/C=N/Nc2ncnc3[nH]ncc23)ccc1O` to `COc1cc(Nc2nccc(Nc3ccc4c(C)n[nH]c4c3)n2)cc(OC)c1OC`, the inhibition falls from 5.9% to 5.15%.

Going from `CC(C)(CO)CNC(=O)c1ccc2c(c1)/C(=N/Nc1ccc(S(N)(=O)=O)cc1)C(=O)N2` to `NS(=O)(=O)c1ccc(N/N=C2\C(=O)Nc3ccc4ncccc4c32)cc1`, the inhibition rises from 31.6% to 80.3%.

First: c1ccc(-c2nc3n(c2-c2ccc4c(c2)OCO4)CCC3)nc1
Second: Nc1ncc(-c2cccc(S(N)(=O)=O)c2)c2scc(-c3ccc(F)c(Cl)c3)c12
The inhibition of the first is lower: 1.29% for the first, 7.02% for the second.

Compared with `COc1cc2c(cc1Nc1nc(Nc3ccsc3C(N)=O)c3cc[nH]c3n1)N(C(=O)CN(C)C)CCC2(C)C`, `CCN(CC)S(=O)(=O)c1ccc(OC)c(Nc2ncc(-c3ccccc3)o2)c1` is lower in inhibition: 12.3% for the first, 7% for the second.

Compared with `CNC(=O)c1cc(-c2ccc(F)cc2)cc(-c2ccc(S(=O)(=O)N3CCCC3)cc2)c1N`, `COC(=O)Nc1nc2ccc(Oc3ccc(NC(=O)Nc4cccc(Cl)c4)cc3)cc2[nH]1` is higher in inhibition: 0.82% for the first, 3.48% for the second.

Compared with `CCn1cc(-c2ccnc3[nH]ccc23)c(-c2cccc(NC(=O)Nc3ccc(OCc4ccccc4)cc3)c2)n1`, `CCn1c(-c2nonc2N)nc2c(C#CC(C)(C)O)nc(OC[C@H](N)c3ccccc3)cc21` is higher in inhibition: 2.37% for the first, 9.64% for the second.
